Test results as given in PubChem BioAssay AID1159580 (chemical genetic matrix, 2015).
In all, about 5,500 compounds went through this assay and about 2,000 (36%) were called active. Inconclusive results (about 18%) are left out. Some of the results follow. A number with no mark means an inactive call. Rule as the data show it: active = normalized growth mostly below about 0.91 (no sharp cut-off); inconclusive = no clear call, values can overlap the other calls; inactive = mostly above about 0.92.

Experiment: chemical genetic growth profiling, strain panel (AID 1159580);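 also: tested at 20 µM; growth read once vehicle control cultures reached saturation at 30 °C; 1 = growth at the plate median or of vehicle wells; lower values mean less growth of the strain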
Conditions: S. cerevisiae deletion strains, growth OD
[1] = locus YHR030C, strain SLT2, active compounds read low
[2] = locus YHR079C, strain IRE1, active compounds read low
[3] = locus YJL095W, strain BCK1, active compounds read low
[4] = locus YJR066W, strain TOR1, active compounds read low
[5] = locus YLR113W, strain HOG1, active compounds read low
[6] = locus YNL183C, strain NPR1, active compounds read low
[7] = locus YOR231W, strain MKK1, active compounds read low
[8] = locus YPL256C, strain CLN2, active compounds read low
[9] = locus YAL040C, strain CLN3, active compounds read low
[10] = locus YCL061C, strain MRC1 (second series), active compounds read low
[11] = locus YDR150W, strain NUM1, active compounds read low
[12] = locus YDR363W, strain ESC2, active compounds read low
[13] = locus YER002W, strain NOP16, active compounds read low
[14] = locus YGR078C, strain PAC10, active compounds read low
[15] = locus YJR075W, strain HOC1, active compounds read low
[16] = locus YNL128W, strain TEP1, active compounds read low
[17] = locus YNL153C, strain GIM3, active compounds read low
[18] = locus YNL175C, strain NOP13, active compounds read low
[19] = locus YNL197C, strain WHI3, active compounds read low
[20] = locus YNL224C, strain SQS1, active compounds read low
[21] = locus YOR083W, strain WHI5 (second series), active compounds read low
[22] = locus YPL055C, strain LGE1, active compounds read low
[23] = locus YPL241C, strain CIN2, active compounds read low
[24] = locus YMR263W, strain SAP30, active compounds read low
[25] = locus YGR229C, strain SMI1, active compounds read low
[26] = locus YNL322C, strain KRE1, active compounds read low

COC(=O)C(OC(C)=O)[C@H]1C(C)(C)C(OC(C)=O)[C@@H]2CC3=C4CC(=O)O[C@@H](c5ccoc5)[C@]4(C)CCC3[C@@]1(C)C2=O (some centres not stated)
normalized growth [1]: 0.961 | normalized growth [2]: 0.967 | normalized growth [3]: 0.979 | normalized growth [4]: 0.917 | normalized growth [5]: 0.99 | normalized growth [6]: 0.932 | normalized growth [7]: 0.989 | normalized growth [8]: 0.951

CN(N=O)c1cc(O)ccc1O
normalized growth [9]: 0.98 | normalized growth [10]: 0.99 | normalized growth [11]: 1 | normalized growth [12]: 0.975 | normalized growth [13]: 1 | normalized growth [14]: 0.988 | normalized growth [15]: 0.989 | normalized growth [16]: 0.993 | normalized growth [17]: 1.02 | normalized growth [18]: 0.983 | normalized growth [19]: 1.01 | normalized growth [20]: 0.991 | normalized growth [21]: 0.991 | normalized growth [22]: 0.972 | normalized growth [23]: 0.987

CN(N=O)c1ccc(O)c(O)c1
normalized growth (locus YAL013W, strain DEP1, active compounds read low): 0.957 | normalized growth [9]: 0.997 | normalized growth [10]: 0.946 | normalized growth [11]: 0.934 (active) | normalized growth [12]: 0.928 | normalized growth [13]: 0.974 | normalized growth [14]: 0.972 | normalized growth [15]: 0.93 | normalized growth [24]: 0.998 | normalized growth [18]: 0.976 | normalized growth [19]: 0.964 | normalized growth [20]: 0.994 | normalized growth [21]: 0.98 | normalized growth [22]: 0.993

CCC(NC(C)C)C(O)c1ccc(O)c(O)c1 (configuration not stated)
normalized growth [9]: 1 | normalized growth [10]: 0.992 | normalized growth [12]: 1.02 | normalized growth [13]: 1.01 | normalized growth [14]: 1.02 | normalized growth [25]: 0.976 | normalized growth [1]: 1.01 | normalized growth [2]: 0.97 | normalized growth [3]: 0.982 | normalized growth [4]: 0.954 | normalized growth [5]: 0.99 | normalized growth [24]: 1.02 | normalized growth [17]: 1 | normalized growth [18]: 1.02 | normalized growth [6]: 0.923 | normalized growth [19]: 1.02 | normalized growth [20]: 1.01 | normalized growth [26]: 0.992 | normalized growth [21]: 1.03 | normalized growth [7]: 0.982 | normalized growth [23]: 0.991 | normalized growth [8]: 0.96

CC(C)CC(NC(=O)C(Cc1ccccc1)NC(=O)CNC(=O)CNC(=O)C(N)Cc1ccc(O)cc1)C(=O)O (configuration not stated)
normalized growth (locus YBR021W, strain FUR4, active compounds read low): 0.858 | normalized growth (locus YBR229C, strain ROT2, active compounds read low): 0.95 | normalized growth (locus YCL029C, strain bik1, active compounds read low): 0.979 | normalized growth (locus YDL035C, strain GPR1, active compounds read low): 0.956 | normalized growth (locus YDL074C, strain BRE1, active compounds read low): 1.01 | normalized growth (locus YDL101C, strain DUN1, active compounds read low): 1.02 | normalized growth (locus YDL185W, strain tfp1, active compounds read low): 0.973 | normalized growth (locus YDL192W, strain arf1, active compounds read low): 0.995 | normalized growth (locus YDR101C, strain arx1, active compounds read low): 0.976 | normalized growth [11]: 0.989 | normalized growth (locus YDR162C, strain NBP2, active compounds read low): 0.951 | normalized growth (locus YDR318W, strain mcm21, active compounds read low): 0.991 | normalized growth (locus YDR388W, active compounds read low): 0.978 | normalized growth (locus YDR502C, strain sam2, active compounds read low): 1.01 | normalized growth (locus YEL061C, strain CIN8, active compounds read low): 0.987 | normalized growth (locus YER110C, active compounds read low): 0.988 | normalized growth (locus YER155C, strain BEM2, active compounds read low): 1.01 | normalized growth (locus YER167W, strain BCK2, active compounds read low): 0.989 | normalized growth (locus YGL078C, strain dbp3, active compounds read low): 0.999 | normalized growth (locus YGL086W, strain mad1, active compounds read low): 1 | normalized growth (locus YGL248W, strain PDE1, active compounds read low): 1 | normalized growth (locus YGR135W, strain pre9, active compounds read low): 0.96 | normalized growth [25]: 0.963 | normalized growth (locus YGR252W, strain gcn5, active compounds read low): 1.07 | normalized growth [1]: 0.984 | normalized growth (locus YHR079C, strain IRE1 (second series), active compounds read low): 0.996 | normalized growth (locus YHR094C, strain hxt1, active compounds read low): 0.982 | normalized growth (locus YHR129C, strain ARP1, active compounds read low): 0.998 | normalized growth (locus YHR200W, strain rpn10, active compounds read low): 0.994 | normalized growth (locus YIL066C, strain RNR3, active compounds read low): 0.948 | normalized growth (locus YIL073C, strain SPO22, active compounds read low): 1.28 | normalized growth (locus YIL125W, strain kgd1, active compounds read low): 0.993 | normalized growth (locus YIR030C, strain dcg1, active compounds read low): 1 | normalized growth [3]: 1.06 | normalized growth (locus YJL134W, strain LCB3, active compounds read low): 0.987 | normalized growth (locus YJL168C, strain set2, active compounds read low): 1.01 | normalized growth (locus YJL187C, strain SWE1 (second series), active compounds read low): 1.03 | normalized growth (locus YJR043C, strain POL32, active compounds read low): 0.976 | normalized growth (locus YKL009W, strain mrt4, active compounds read low): 1.01 | normalized growth (locus YKL068W, active compounds read low): 0.989 | normalized growth (locus YKL085W, strain MDH1 (second series), active compounds read low): 0.99 | normalized growth (locus YKL085W, strain MDH1, active compounds read low): 0.99 | normalized growth (locus YKL190W, strain CNB1, active compounds read low): 1 | normalized growth (locus YKR001C, strain vps1, active compounds read low): 1.01 | normalized growth (locus YLR039C, strain RIC1, active compounds read low): 1.38 [resistant] (active) | normalized growth (locus YLR058C, strain SHM2, active compounds read low): 0.981 | normalized growth (locus YLR102C, strain apc9, active compounds read low): 0.994 | normalized growth (locus YLR262C, strain YPT6, active compounds read low): 1.46 [resistant] (active) | normalized growth (locus YLR268W, strain sec22, active compounds read low): 1.01 | normalized growth (locus YLR330W, strain CHS5, active compounds read low): 0.986 | normalized growth (locus YLR342W, strain FKS1 (second series), active compounds read low): 0.889 | normalized growth (locus YLR371W, strain rom2, active compounds read low): 0.988 | normalized growth (locus YLR418C, strain cdc73, active compounds read low): 1 | normalized growth (locus YML016C, strain PPZ1, active compounds read low): 0.975 | normalized growth (locus YML032C, strain rad52, active compounds read low): 0.97 | normalized growth (locus YML124C, strain tub3, active compounds read low): 0.998 | normalized growth (locus YMR078C, strain ctf18, active compounds read low): 0.986 | normalized growth (locus YMR223W, strain ubp8, active compounds read low): 0.988 | normalized growth (locus YMR307W, strain GAS1, active compounds read low): 1.01 | normalized growth (locus YNL067W, strain RPL9B, active compounds read low): 1.05 | normalized growth [16]: 0.969 | normalized growth (locus YNL233W, strain BNI4, active compounds read low): 1.04 | normalized growth (locus YNL250W, strain rad50, active compounds read low): 0.981 | normalized growth (locus YNL271C, strain bni1, active compounds read low): 0.988 | normalized growth (locus YNL298W, strain CLA4, active compounds read low): 0.979 | normalized growth (locus YNL307C, strain MCK1, active compounds read low): 0.987 | normalized growth [26]: 0.997 | normalized growth (locus YNR052C, strain pop2, active compounds read low): 0.981 | normalized growth (locus YOL012C, strain htz1): 0.972 | normalized growth (locus YOL147C, strain pex11, active compounds read low): 0.993 | normalized growth (locus YOR061W, strain CKA2, active compounds read low): 0.961 | normalized growth (locus YOR069W, strain VPS5, active compounds read low): 0.99 | normalized growth (locus YOR136W, strain idh2, active compounds read low): 1.02 | normalized growth (locus YOR144C, strain elg1, active compounds read low): 0.995 | normalized growth (locus YOR184W, strain ser1, active compounds read low): 0.996 | normalized growth (locus YOR316C, strain cot1, active compounds read low): 0.989 | normalized growth [22]: 0.988 | normalized growth [23]: 0.985 | normalized growth (locus YPR119W, strain clb2, active compounds read low): 0.992 | normalized growth (locus YPR141C, strain kar3, active compounds read low): 0.991 | normalized growth (locus YPR163C, strain tif3, active compounds read low): 0.979 | normalized growth (locus YPR167C, strain met16, active compounds read low): 0.997 | normalized growth (strain wtn01, active compounds read low): 0.987
